Compounds without any hit were thinned out: in the full panel of roughly 83,000, 20% have a hit.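 Method: cells in 96-well plates; compound added at one concentration; 48 h incubation; percent growth measured; values under 10 scored active.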 Values without a mark were called inactive. Calls of active or inactive are those of the source.

The test system of this assay is MDA-MB-468 breast. The assay can be described thus: NCI-60 one-dose screen, 48 h (100 = growth as untreated, 0 = no growth, -100 = all killed). Conditions: 10 µM unless noted.
As for `COc1cc(-c2ccc(-c3ccc(C(=N)N)nc3)s2)cc(OC)c1OC`, the growth was 22.4%.

Consider `COc1ccc(N(Cc2cc(OC)c(OC)c(OC)c2)C2OC(=O)c3ccccc32)cc1` (stereo not given), for which the growth is 24.2%.

In the case of `[Cl][Ru].c1ccc(-c2cccc(-c3ccccn3)n2)nc1.c1ccc(-c2ccnc3c2ccc2c(-c4ccccc4)ccnc23)cc1`, the growth is -21.4% (active).

Consider `COc1ccc(CNC(=O)COc2ccc(/C=N/Nc3nc4ccccc4s3)cc2)cc1`, for which the growth was 28.3%.

In the case of `Cc1c(C(N)=O)sc2c1c(=O)n(Cc1ccccc1)c1nnc(S(C)(=O)=O)n21`, the growth was 57.1%.

For the molecule `CCCC(=O)N1CCCCC1CC` (stereo not given), the growth was 102%.

On to `N#CC1C(=N)Cc2ccccc2-c2ccccc21` (stereo not given), for which the growth is 9.26% (active).

Consider `Clc1nc(Oc2ccccc2)nc(-c2cn(-c3ccccc3)c3ccccc23)n1`, for which the growth was 88.2%.

Turning to `COc1ccc(C2CC(c3ccccc3)=Nc3ccccc3S2)cc1` (stereo not given), the growth is 102%.

Consider `O=S(=O)(Nc1cc(Cl)cc(Cl)c1)c1ccc(-c2cnc(C3CC3)o2)cc1`, for which the growth is 2.06% (active).

On to `COc1cccc(CCC2C(=O)CCCC2=O)c1`, for which the growth is 115%.

Consider `C=CC(CC(c1ccccc1)(c1ccccc1)c1ccccc1)N(CC)CC` (stereo not given), for which the growth was 30.5%.

As to `O=C(NNc1nc2cc(F)ccc2n2c(CN3CC4CNCC4C3)ccc12)c1cnccn1` (stereo not given), the growth is 3.88% (active).

As for `CCN1C(=O)N(CC)C2C1NN=c1s/c(=C\c3ccco3)c(=O)n12` (stereo not given), the growth is 13.8%.

Turning to `O=C(CSc1nc(-c2ccc(Cl)cc2)cn1-c1ccc(Cl)cc1)c1ccc(Br)cc1`, the growth is 81.3%.

On to `CNC(=O)c1cc(Oc2ccc3c(c2)sc2nc(-c4ccc(N(C)C)cc4)cn23)ccn1`, for which the growth is 36.5%.

With `O=S(=O)(Nc1cc(Cl)c(F)c(Cl)c1)c1ccc(-c2cnc(C3CC3)o2)cc1`, the growth is 13.5%.

Consider `CCOP(=O)(OCC)/C(C#N)=C/c1c(C)[nH]c2ccccc12`, for which the growth is 99.7%.

As for `COc1ccc2cn3c4ccc(O)cc4[nH]c(=O)c3c2c1`, the growth was -11.9% (active).

Turning to `OCCOCCN(Cc1ccccn1)Cc1cc(I)cc(I)c1O`, the growth is 88%.

Consider `CC1=C(CC(=O)c2cccc([N+](=O)[O-])c2)C(=O)c2ccccc2C1=O`, for which the growth is -52.5% (active).

As for `N=c1ccccn1CCO`, the growth was 113%.

Take `C=CCNC(=O)Cc1c(-c2ccc(OC)cc2)oc2c(OC)c3c(c(OC)c12)OCO3`: the growth was 94.9%.

As for `CS(=O)(=O)Nc1ccc(Nc2c3ccccc3nc3cc(N)ccc23)cc1`, the growth is -52.9% (active).

In the case of `CC1(C)CC(=O)C2=C(C1)N(c1ccc(F)cc1F)C(N)=C(C#N)C2c1cc(Br)ccc1F` (stereo not given), the growth was 92.9%.

On to `COC(=O)c1cc2oc(/C=N/NC(=O)c3cc4oc(-c5cccc(C(F)(F)F)c5)cc4[nH]3)cc2n1Cc1ccccc1`, for which the growth was 106%.

As for `CC(=O)CSc1ncnc2nc[nH]c12`, the growth was 40.6%.

Take `CC(=O)N1N=C(c2ccc(C(F)(F)F)cc2)CC1c1ccc2c(c1)OCO2` (stereo not given): the growth was 93.8%.

On to `O=C(CCCCCCN1CC(=O)N2[C@H](c3cc(Br)cs3)c3[nH]c4ccccc4c3C[C@H]2C1=O)NO`, for which the growth is 44.7%.

As to `O=C(N/N=C/c1ccc(Cl)cc1Cl)c1ccc2nc(-c3ccc(Cl)cc3)[nH]c2c1`, the growth is -44.1% (active).

For `COc1cc(/C=C2\CN(S(=O)(=O)c3ccc(C)cc3)C/C(=C\c3cc(CN4CCCCC4)c(O)c(OC)c3)C2=O)cc(CN2CCCCC2)c1O`, the growth was -63.3% (active).

Turning to `CN1CCN(CCCOc2ccc3nc(Nc4cc(Cl)cc(Cl)c4)ccc3c2)CC1`, the growth was -74.4% (active).

Turning to `CCCCCCCCCCCCc1ccc(C(=O)/C=C/C(=O)O)cc1`, the growth was -9.53% (active).

With `O=C(NCCc1ccccc1)Nc1ccc2cc3ccc(NC(=O)NCCc4ccccc4)cc3nc2c1`, the growth was -5.36% (active).

Consider `COC(=O)[C@]12CC[C@@H](C)[C@H](C)[C@@H]1C1=CC[C@@H]3[C@@]4(C)C=C(O)C(=O)C(C)=C4CC[C@@]3(C)[C@]1(C)CC2`, for which the growth is 10.6%.

On to `O=S(=O)(NC1c2ccccc2Oc2ccccc21)c1ccccc1`, for which the growth is 87.6%.

Turning to `O=c1cc(-c2ccccc2)oc2cc(OCc3cn(Cc4ccc(F)cc4)nn3)cc(O)c12`, the growth was 53.9% [100 µM].

For the molecule `CCOCCNC1=C(Cl)C(=O)c2ccccc2C1=O`, the growth is 94.7%.

Regarding `C/C(=N\NC(=O)C(C)SC(C)C(=O)N/N=C(\C)c1cccnc1)c1cccnc1` (stereo not given), the growth was 103%.

With `O=C(Nc1ccc(-n2ccc3c(NC(=O)c4ccccc4)ncnc32)cc1)Nc1ccc(Cl)c(Cl)c1`, the growth is -36.7% (active).
